{"source": "the supplement of paper PMC8728848", "binders": {"B1": {"name": "Epa10 (protein)", "chain": "MNEKIFRYLTLLFLFELARSLPVEDKLNIKKVFEKRAVDFTPFAHYPRPEGCSSPPNSVSVGLHMNLYNYPYLYVKPSTKGMFTNDTNSDADGETDGDSAGGIEGRAGQCWNPEYQDPNFPRFGYKQYGEFGASDNVNGDISWDHNEFTEGCKPVLAALPPGYNYPDEITFSNFTMVLSGYFKPKTSGVYKFELKADDFILFNFGAKNAFECCNREESIDNFGPYVAYAMWPNQADQELEVYLFEDSYYPLRLFYNNRDYHSKFKIGFYPPGQTTITFDFDGYLFMLDDTGNECRDSIRYRTVCDDKVVDDTTYSTRYSTSMVPGGGSDVITIYYIRMKCEEEDCLGQWDPINNVCYSPDDCADDGGYWNGQMCDQSCKLEGGIVNPDTGDCDKSCIESGGFLDENGNCDTTCRDDGGMLVEGQCDYQCKEAGGILVGDHCDTTCVDSGGKLNEDGTCDHSCRDQGGQLDENGECDTSCKDSGGMLIEGECDTSCKDEGGQLDDNNECINHCKDQGGIIDENGNCDTSCKDSGGKLDESGACDTSCRDDGGIIDENGNCNTTCRDDGGIIVGDHCDTSCRDAGGILIEDHCDTTCRDSGGKLNEDGTCDHSCRDQGGQLDENGKCDYSCKNGGGKLDEDGNCDMSCKENGGKLDENGDCDLSCKEDGGKLDGNGDCDYSCKEEGGVIDESGNCNTTCKDSGGQIIDGECNYGCIEVGGVVIDGECDTSCIDSGGILDGDGNCDRSCIESGGVLEDGACNTTCRDSGGQLNVDGTCDTSCRDDGGMLVEGQCDYQCKEAGGILEDGECVFPPTSSSTSETSSTTDQSSLQSDDSSMESSSTPMDSSTIESSSSEIITSESESESVPIASSSSEVMTSESESESIPILTSSSEIPIASSSSEIPVASSSSEIIIPESESESVPVASSSSEIPIASSSSEIPVASSSSEIPVASSSSEIIIPESESESIPIESTSSEAVSSRSESDSSYPTPTPTTTTITTWPNPIQPTTSNSSPIVSSSTETPGIAESSSRISDLESSRRTSILGDDRTRTRTTITSTITEDGQIITITTTVTGFVPEPTGETEGNGSDDENPENPIENNTDENEFLDPEFTDDIPDDPAGPEDNGNGPVNPEQGNDNDPVNLEDSGNNGAVNPEQAPVNDEDNGGNDPVNPEQDNNNGPANPGQDSTNGSGNSDQIDNNPPTPEENAGDGNSNGNDPADPSRRTSILGDERTRASPGGTSQPTGANGNVNGNSPGANVNGGGTGNSNNNNNNNNNNNNGNAPNGGDGSNGDANQGPSRRTSLLGDERTRAGQAAPTGGSSPDNGIAGDTSNNGGAIVSQQVDDGGAGSPRRTSILGDVRSRTTLNGEVLNFEGSGVRRAVAGNLALPLMMVGLVFNL"}}, "experiment_in_all_cases": "glycan array binding signal (z-score within array); higher = stronger binding", "details_in_all_cases": "glycan notation: IUPAC condensed, linker removed", "key": {"[1]": {"molecular_target": "Fuc(a1-2)Gal(b1-3)GlcNAc(b1-3)[Neu5Ac(a2-6)Gal(b1-4)GlcNAc(b1-6)]Gal(b1-4)Glc", "summary_of_the_method": "(§1)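 The binding signal is a Z-score computed within each array. Data were drawn from 3228 arrays in the Consortium for Functional Glycomics database, restricted to those with a known protein sequence. Scores were averaged over arrays of the same protein sequence at different concentrations or buffers, and over linkers, and negative values can be taken as non-binding.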"}, "[2]": {"molecular_target": "Fuc(a1-2)Gal(b1-3)[Fuc(a1-4)]GlcNAc", "summary_of_the_method": "as §1"}, "[3]": {"molecular_target": "Fuc(a1-2)Gal(b1-4)GlcNAc(b1-6)GalNAc", "summary_of_the_method": "as §1"}, "[4]": {"molecular_target": "Fuc(a1-2)Gal(b1-4)GlcNAc6S", "summary_of_the_method": "as §1"}, "[5]": {"molecular_target": "Fuc(a1-2)[Gal(a1-3)]Gal(b1-3)GalNAc(b1-3)Gal(a1-4)Gal(b1-4)Glc", "summary_of_the_method": "as §1"}, "[6]": {"molecular_target": "Fuc(a1-2)[Gal(a1-3)]Gal(b1-4)Glc", "summary_of_the_method": "as §1"}, "[7]": {"molecular_target": "Fuc(a1-2)[Gal(a1-3)]Gal(b1-4)GlcNAc(b1-6)GalNAc", "summary_of_the_method": "as §1"}, "[8]": {"molecular_target": "Fuc(a1-2)[GalNAc(a1-3)]Gal(b1-3)GalNAc(a1-3)[Fuc(a1-2)]Gal(b1-4)GlcNAc", "summary_of_the_method": "as §1"}, "[9]": {"molecular_target": "Fuc(a1-2)[GalNAc(a1-3)]Gal(b1-4)[Fuc(a1-3)]GlcNAc(b1-3)GalNAc", "summary_of_the_method": "as §1"}, "[10]": {"molecular_target": "Fuc(a1-3)[Gal(b1-4)]GlcNAc6S", "summary_of_the_method": "as §1"}, "[11]": {"molecular_target": "Gal(a1-3)Gal(b1-4)[Fuc(a1-3)]GlcNAc(b1-2)Man(a1-3)[Gal(a1-3)Gal(b1-4)[Fuc(a1-3)]GlcNAc(b1-2)Man(a1-6)]Man(b1-4)GlcNAc(b1-4)GlcNAc", "summary_of_the_method": "as §1"}, "[12]": {"molecular_target": "Gal(a1-4)Gal(b1-3)GlcNAc(b1-2)Man(a1-3)[Gal(a1-4)Gal(b1-3)GlcNAc(b1-2)Man(a1-6)]Man(b1-4)GlcNAc(b1-4)GlcNAc", "summary_of_the_method": "as §1"}, "[13]": {"molecular_target": "Gal(a1-4)Gal(b1-4)GlcNAc(b1-2)Man(a1-3)[Gal(a1-4)Gal(b1-4)GlcNAc(b1-2)Man(a1-6)]Man(b1-4)GlcNAc(b1-4)GlcNAc", "summary_of_the_method": "as §1"}, "[14]": {"molecular_target": "Gal(a1-4)Gal(b1-4)GlcNAc(b1-3)Gal(b1-4)Glc", "summary_of_the_method": "as §1"}, "Gal(b1-3)Gal(b1-4)GlcNAc": {"molecular_target": "Gal(b1-3)Gal(b1-4)GlcNAc", "summary_of_the_method": "as §1"}, "Gal(b1-3)GalNAc": {"molecular_target": "Gal(b1-3)GalNAc", "summary_of_the_method": "as §1"}, "[15]": {"molecular_target": "Gal(b1-3)GalNAc(a1-3)[Fuc(a1-2)]Gal(b1-4)Glc", "summary_of_the_method": "as §1"}, "[16]": {"molecular_target": "Gal(b1-3)GalNAc(a1-3)[Fuc(a1-2)]Gal(b1-4)GlcNAc", "summary_of_the_method": "as §1"}, "Gal(b1-3)GalNAc(b1-3)Gal": {"molecular_target": "Gal(b1-3)GalNAc(b1-3)Gal", "summary_of_the_method": "as §1"}, "[17]": {"molecular_target": "Gal(b1-3)GalNAc(b1-3)Gal(a1-4)Gal(b1-4)Glc", "summary_of_the_method": "as §1"}, "[18]": {"molecular_target": "Gal(b1-3)GalNAc(b1-4)Gal(b1-4)Glc", "summary_of_the_method": "as §1"}, "[19]": {"molecular_target": "Gal(b1-3)GalNAc(b1-4)[Neu5Ac(a2-3)]Gal(b1-4)Glc", "summary_of_the_method": "as §1"}, "[20]": {"molecular_target": "Gal(b1-3)GlcNAc(b1-3)Gal(b1-4)GlcNAc(b1-3)Gal(b1-4)GlcNAc(b1-2)[Gal(b1-3)GlcNAc(b1-3)Gal(b1-4)GlcNAc(b1-3)Gal(b1-4)GlcNAc(b1-6)]Man(a1-6)[Gal(b1-3)GlcNAc(b1-3)Gal(b1-4)GlcNAc(b1-3)Gal(b1-4)GlcNAc(b1-2)Man(a1-3)]Man(b1-4)GlcNAc(b1-4)[Fuc(a1-6)]GlcNAc", "summary_of_the_method": "as §1"}, "[21]": {"molecular_target": "Gal(b1-3)[Fuc(a1-4)]GlcNAc(b1-3)Gal(b1-4)[Fuc(a1-3)]GlcNAc", "summary_of_the_method": "as §1"}, "[22]": {"molecular_target": "Gal(b1-3)[Neu5Ac(a2-6)]GalNAc", "summary_of_the_method": "as §1"}, "[23]": {"molecular_target": "Gal(b1-4)GlcNAc(b1-2)Man(a1-3)[Gal(b1-4)GlcNAc(b1-2)Man(a1-6)][Gal(b1-4)GlcNAc(b1-4)]Man(b1-4)GlcNAc(b1-4)[Fuc(a1-6)]GlcNAc", "summary_of_the_method": "as §1"}, "[24]": {"molecular_target": "Gal(b1-4)GlcNAc(b1-2)[Gal(b1-4)GlcNAc(b1-6)]Man(a1-6)[GlcNAc(b1-4)][Gal(b1-4)GlcNAc(b1-2)[Gal(b1-4)GlcNAc(b1-4)]Man(a1-3)]Man(b1-4)GlcNAc(b1-4)[Fuc(a1-6)]GlcNAc", "summary_of_the_method": "as §1"}, "[25]": {"molecular_target": "Gal(b1-4)GlcNAc(b1-3)Gal(b1-4)Glc", "summary_of_the_method": "as §1"}, "[26]": {"molecular_target": "Gal(b1-4)GlcNAc(b1-6)[Gal(b1-3)]GalNAc", "summary_of_the_method": "as §1"}, "[27]": {"molecular_target": "Gal(b1-4)GlcNAc(b1-6)[Gal(b1-4)GlcNAc(b1-3)]GalNAc", "summary_of_the_method": "as §1"}}, "note": "Many of the other results were omitted from the sample, so the strongest signals are more common in it than they were."}
{"binder": "B1", "values": [{"measurement": "glycan array binding signal (z-score)", "setting": "[1]", "result": -0.195}, {"measurement": "glycan array binding signal (z-score)", "setting": "[2]", "result": -0.222}, {"measurement": "glycan array binding signal (z-score)", "setting": "[3]", "result": -0.172}, {"measurement": "glycan array binding signal (z-score)", "setting": "[4]", "result": -0.198}, {"measurement": "glycan array binding signal (z-score)", "setting": "[5]", "result": -0.256}, {"measurement": "glycan array binding signal (z-score)", "setting": "[6]", "result": -0.272}, {"measurement": "glycan array binding signal (z-score)", "setting": "[7]", "result": -0.16}, {"measurement": "glycan array binding signal (z-score)", "setting": "[8]", "result": -0.215}, {"measurement": "glycan array binding signal (z-score)", "setting": "[9]", "result": -0.113}, {"measurement": "glycan array binding signal (z-score)", "setting": "[10]", "result": -0.223}, {"measurement": "glycan array binding signal (z-score)", "setting": "[11]", "result": 0.134}, {"measurement": "glycan array binding signal (z-score)", "setting": "[12]", "result": 3.35}, {"measurement": "glycan array binding signal (z-score)", "setting": "[13]", "result": 1.46}, {"measurement": "glycan array binding signal (z-score)", "setting": "[14]", "result": 1.2}, {"measurement": "glycan array binding signal (z-score)", "setting": "Gal(b1-3)Gal(b1-4)GlcNAc", "result": 4.92}, {"measurement": "glycan array binding signal (z-score)", "setting": "Gal(b1-3)GalNAc", "result": 3.84}, {"measurement": "glycan array binding signal (z-score)", "setting": "[15]", "result": 3.03}, {"measurement": "glycan array binding signal (z-score)", "setting": "[16]", "result": 3.87}, {"measurement": "glycan array binding signal (z-score)", "setting": "Gal(b1-3)GalNAc(b1-3)Gal", "result": 6.03}, {"measurement": "glycan array binding signal (z-score)", "setting": "[17]", "result": 4.11}, {"measurement": "glycan array binding signal (z-score)", "setting": "[18]", "result": 17}, {"measurement": "glycan array binding signal (z-score)", "setting": "[19]", "result": 4.18}, {"measurement": "glycan array binding signal (z-score)", "setting": "[20]", "result": 0.117}, {"measurement": "glycan array binding signal (z-score)", "setting": "[21]", "result": -0.254}, {"measurement": "glycan array binding signal (z-score)", "setting": "[22]", "result": 3.73}, {"measurement": "glycan array binding signal (z-score)", "setting": "[23]", "result": -0.267}, {"measurement": "glycan array binding signal (z-score)", "setting": "[24]", "result": 0.014}, {"measurement": "glycan array binding signal (z-score)", "setting": "[25]", "result": -0.234}, {"measurement": "glycan array binding signal (z-score)", "setting": "[26]", "result": 2.59}, {"measurement": "glycan array binding signal (z-score)", "setting": "[27]", "result": 0.208}]}
